# ± gives the standard deviation of the averaged measurements. Whole data set: some 25,000 sequences, median “ln(normalized median fluorescence intensity)” near 10, cut for the highest 2% near 12. Many of the other results were omitted from the sample, so the highest values are more common in it than they were.
# System: PfAP2-G AP2 domain (GST-tagged)
# Assay: gcPBM binding intensity (ln(normalized median fluorescence intensity)); higher = stronger DNA binding
# Summary of the method: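 DNA-binding domains from P. falciparum, fused to GST and produced in E. coli, were put on an Agilent 4 × 180k double-stranded probe array for 1 h in 1× PBS holding 1% milk, 0.2 mg/ml BSA, 0.5% salmon testes DNA and 0.03% Triton X-100. Probes were primer-extended, 36 bp long and drawn from intergenic genomic regions, with negative controls included. After Alexa488 anti-GST antibody detection and a 488 nm scan, binding intensity was set as the highest Masliner-normalised natural-log median intensity across replicate spots of either probe orientation.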
row,Sequence,gcPBM binding intensity (ln)
1,ATTATATATATCAGGTGTACGTAAAAAAAATGGACG [XGTACX_site1028],11.9 ± 0.81
2,TTTTCTTTTTTCTGTTGTACTAAAAATAATTTTGTA [XGTACX_site5171],11.3 ± 0.87
3,CCACATATACAAAACACACACACAACGTTTTAATAA [CACACA_site1978],10.1 ± 0.16
4,CGGATCTATAAGTGTACACAATCTAGCGAAAAGTTT [CACACA_site4932],11.6 ± 1
5,AATGTGTACGCACGCACACACAAAAAAATATATATA [CACACA_site2913],11.6 ± 1.2
6,TCATTTTAAGGAAAAAGTACAAAATAATATGTTCCT [XGTACX_site1903],11 ± 0.65
7,AAAATATTTAATAGAAGTACACATGTATATATACAT [XGTACX_site8942],11.6 ± 1.2
8,AGTTTCCATATGAGGTGTACATATATAATTTATTAT [XGTACX_site2369],11.6 ± 0.71
9,TAAGAAAAAGGCACACGTACATAATTCAAAATAAAT [XGTACX_site982],11.3 ± 0.67
10,AATAACAATTATAAAAGTACAGATTTTTATTTCTAA [XGTACX_site5746],11.1 ± 0.79
11,AAATTTTAAATAGTATGTACGTATGAAATATATATG [XGTACX_site7511],11.4 ± 0.79
12,GTTTTAAAACAAATATGTACACATAATATAGGAAAG [XGTACX_site1803],11.7 ± 0.82
13,TAAATAAAAATACAGTGTACTTTTTTCTATTTAAAA [XGTACX_site3288],11.7 ± 1.2
14,TTTATATGTATGAAGTGTACACATATATTGTATTTT [XGTACX_site5731],11.6 ± 0.82
15,TATAAAATTATGTGTACACAAATATAACTTTTCTTT [CACACA_site5554],11.7 ± 0.95
16,AATAAATATATTAAAAGTACACAAATATTATTTAAT [XGTACX_site2482],11.4 ± 0.76
17,TATATATATATGTGCACACATAATAAAAAAAAAAAT [CACACA_site3831],10.6 ± 0.69
18,TATAAATATAAATATACACACATATATTTATTTATA [CACACA_site6890],9.645 ± 0.078
19,AAACAAAATGGTAACACACACATATATAAATATGTA [CACACA_site6994],10.2 ± 0.35
20,TATACAATATATTTTGGTACACAAACAAAAAAATAT [XGTACX_site2522],11.2 ± 0.82
21,ATATTATACCCGTGTACACATTATAACCATATATAA [CACACA_site5933],11.7 ± 0.82
22,TTTATATGTATTAAGTGTACACATATAATGTATTTT [XGTACX_site16],11.5 ± 0.83
23,ACATATATTTCAAAGTGTACGCACAATTTTTTTTAC [XGTACX_site6166],11.7 ± 1

row,Sequence,gcPBM binding intensity (ln)
1,TGCTATAATTTATATACACACAAATATATACGCATA [CACACA_site4096],10 ± 0.14
2,TATTCATAATTTTAATGTACAAAATGGTTTGTAATA [XGTACX_site8493],10.6 ± 0.33
3,TCTTGAAAAAGAATCAATCGGTCGACAAAAAAAAAA [CACACA_negctrl_site1099],10.4 ± 0.24
4,AATGGAAATTTTTCTTGTACACATATATGACATGTT [XGTACX_site1691],11.3 ± 0.86
5,TTTGAACTTTTATATACACACATTATTATAGTATAG [CACACA_site6851],10.04 ± 0.071
6,GTCTTAAAAATTAAAACACACGTTCACTTTCATATT [CACACA_site5803],10.05 ± 0.021
7,ATAATACCATTAATTTGTACATATATATTATATATA [XGTACX_site4345],10.9 ± 0.49
8,TCATATAAATACACGTGTACATATATATATTACAGT [XGTACX_site1954],11.5 ± 0.81
9,AAAAATATAATATAATGTACACAAAAAAAAAAAAAT [XGTACX_site4914],11.6 ± 0.91
10,CTTCTTGTAAAATTTGCATGTAATTAAAAGAGAATG [TGCATGCA_site484],10.2 ± 0.3
11,TTAGCTACACGCTAATGTACACAAATACAAAGAAAA [XGTACX_site3993],11.4 ± 0.71
12,AATAAACATATATGTACACACATATACATATATATA [CACACA_site2848],11.4 ± 1.2
13,TATTTATAATAGTGTACACAATTATAAACTGAATAT [CACACA_site6041],11.7 ± 0.89
14,TGTTAATAAAGGTGTACACAAAATAAAAAAAATTAT [CACACA_site4288],11.7 ± 0.92
15,TTTATATGTTTTAAGTGTACACATATAATGTATTTT [XGTACX_site3069],11.6 ± 0.91
16,GACAAATTATTGTGTACACAATATTATTATATATAC [CACACA_site6020],11.6 ± 0.89
17,TTTATATATTTTAGGTGTACATAAATTTTTATATAT [XGTACX_site5597],11.7 ± 1.1
18,CATTTAAAATTTGTTTGTACATATATATATATATAT [XGTACX_site6729],11 ± 0.66
19,TATATATATATATAATGTACAGAAAAAAAAAAAAAA [XGTACX_site6141],10.8 ± 0.86
20,TAAAAGAAATAATATACACACATATATAAAAATAAA [CACACA_site1329],9.87 ± 0.085
21,CATATTGGTATGCTCATGCACTTTTATTTTGTTATT [GTGCAC_site9553],10.2 ± 0.13
22,TATAAATACATACGTACACACAAATATTAAAATATA [CACACA_site5129],11.5 ± 0.87
23,AAAGAAAATAGGTGTACACATAATAAATACAGCTAT [CACACA_site5917],11.7 ± 1.1

row,Sequence,gcPBM binding intensity (ln)
1,ATATATATATATATATGTACGTAAACAAAAATTTAT [XGTACX_site6780],11.4 ± 0.91
2,TTATTCATTTCGAAAAGTACAAATTCTGTTTATTAT [XGTACX_site6892],11.1 ± 0.71
3,AACATTATTTTGTGTACACATTCGGTTATATTATAT [CACACA_site5628],11.8 ± 1
4,ATATATTTATATAGGTGTACATATTTTGCTATTCAA [XGTACX_site5199],11.6 ± 0.77
5,ATGTATATATATATATGTACATATTTTTTATATGTA [XGTACX_site441],11.2 ± 0.81
6,TAACTACTAGAAAAAACACACAAAAAGTAAATATAT [CACACA_site2740],10.045 ± 0.007
7,TATTTATACATACGTACACACAAATATTAAAATATA [CACACA_site7004],11.5 ± 0.96
8,AAAAAATACTTATAAAGTACTAATATATATAAGCAG [XGTACX_site743],10.9 ± 0.48
9,ATAATATGAAGAAGCACACTCAATTAAATACAGATA [CACACA_site4690],9.97 ± 0.071
10,AAAAATATATTATATGTACACACAAAATTAAGGGAT [CACACA_site8384],11.5 ± 0.83
11,TGTTGTATTTTTACAACACACATTTAATCCATTTAA [CACACA_site1507],10 ± 0.27
12,ATATATATGGATGGACGTACGTATGTATGTAATTTC [XGTACX_site4135],11.3 ± 0.64
13,ATATATTTTCAAAAAAGTAAATCAAAATAAATATAT [TGCATGCA_negctrl_site319],9.84 ± 0.085
14,AAAATCTAGGTATTTATACACACTAATATAATATAC [CACACA_site8108],10.2 ± 0.28
15,AATACAGATAATACAACACACAAGTAATATAAACCT [CACACA_site5900],9.975 ± 0.021
16,TTTCTTACAACAACAACAAAAAAAAATAAATAAAAT [GTGCAC_negctrl_site711],9.91 ± 0.16
17,ATTCATTTTTTGGGGGGTACACCCTTTTAAACATTT [XGTACX_site4797],11.8 ± 1.3
18,TAAATTAAGAATTTTACACACATTAAATAAAAAAAA [CACACA_site3638],9.805 ± 0.078
19,TAATTTTCATAATTTTGTACTTAACGTTTTACCTTG [XGTACX_site8048],10.9 ± 0.5
20,CTTAAATTGAAATGTTGTACAAAGTAAAAACAATGA [XGTACX_site2123],11.2 ± 0.86
21,GTATATGAATGTTCATGTACATAATAAAATATATAA [XGTACX_site250],11 ± 0.56
22,CCCCCCGTGTTATATACACACATAATCAAATAAAAT [CACACA_site4111],11.8 ± 0.99
23,CTTCCTATATTTTACTGTACTTTTTTTTTTTTTTTT [XGTACX_site4016],11.7 ± 0.98

row,Sequence,gcPBM binding intensity (ln)
1,ATATATACCTAAGACACACACATATAGATTTATATA [CACACA_site6498],9.97 ± 0.028
2,GTATTATCTGCTTTTTGTACACATATATTTAAAAAA [XGTACX_site7603],11.4 ± 0.95
3,ATTCTACGCACGCGCACACACAACAAAAAAAAAAAA [CACACA_site3538],10.8 ± 0.68
4,GTTGGGTAATTCGTAACACACATAAAATATATATAA [CACACA_site3986],10.13 ± 0.099
5,AGTTTTATATTTCTGAGTACTTATGAATCTAGCTCG [XGTACX_site4330],11.2 ± 0.72
6,GTTAAGAATATATAATGTACTTATTTTAATATAGTA [XGTACX_site6088],11.1 ± 0.84
7,AATAATATTTAATACGCACACAATAATAATATAAAA [CACACA_site1763],10.4 ± 0.32
8,TCATTTCACAGACACACACACACAAGATATTTCCTT [CACACA_site7774],10.1 ± 0.11
9,AAACTAACTCTAACATGTACATATATATATATATAT [XGTACX_site6949],11.1 ± 0.66
10,TTTATTTTTCATTGGGGTACACAAGTTTATTTTATT [XGTACX_site4263],11.7 ± 0.96
11,TATATATATATATATTGTACATATATTATTATATAT [XGTACX_site7447],10.9 ± 0.53
12,TATATGCATAATAACTGTACACAAATTGGGGTTGAT [XGTACX_site459],11.6 ± 0.63
13,ATTAAATACATTAACACACACACAAATAAATACATA [CACACA_site5583],10.2 ± 0.25
14,ATTCGGATCTATAAGTGTACACAATCTAGCGAAAAG [XGTACX_site3088],11.5 ± 0.83
15,CGTTACACAAAAATATGTACATATATACATATATAT [XGTACX_site4631],11.1 ± 0.64
16,ATAATAAACATATATGTACACACATATACATATATA [CACACA_site8924],11.3 ± 0.94
17,GATAAAATATGTTGCCGTACATATTCATATACTTAA [XGTACX_site4776],11 ± 0.62
18,AAAAACGAAAAAAATACACACCTGAAAAGATATGTA [CACACA_site4644],9.72 ± 0.16
19,AAAAAAAAAAAAAGGTGTACATGCAAAATAAATTCT [XGTACX_site4592],11.6 ± 0.93
20,AAAAGAAAAGAGAGGAGTACAAAATATAATTATCTA [XGTACX_site5172],11.3 ± 0.76
